Rows were chosen to be rich in hits. Some 6.7% of all compounds tested hit in one or more screens of this group.
KB-3-1 cytotox – qHTS assay for MDR1-selective chemotherapeutics: Primary screen using the parental adenocarcinoma cell KB-3-1. Potency, µM (top dose mostly 46.1 µM), usual class: cytotoxic. AID 1347075, 2019. KB-3-1 viability, CellTiter-Glo ATP luminescence, 72 h. 400,000 compounds, 1.4% hits; also: nearly all actives have a fitted effect of over 60% in size
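72 h, 37 °C compound treatment of KB-3-1 parental cells; CellTiter-Glo added, 10 min, luminescence read. Data corrected against DMSO-only plates and normalized before curve fitting.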
SW480 rerep – A quantitative high throughput screen for small molecules that induce DNA re-replication in SW480 colon adenocarcinoma cells; SW480 DNA re-replication, Hoechst DNA content imaging, 48 h; 340,000 compounds, 1.8% hits; AID 624297, 2012; Potency, µM (top dose mostly 46.1 µM), most hits filed as activators; also: nearly all actives have a fitted effect of over 55% in size
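Treated cells incubate 48 hr (37 C, 5% CO2), are stained 40 min with Hoechst, and nuclear fluorescence is enumerated; a rise in nuclei with high DNA signal marks re-replication.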
PINK1 expr mod – A Quantitative High throughput Screen to Identify Chemical Modulators of PINK1 Expression | PINK1 immunofluorescence, high-content cytometry, 24 h | AID 624263, 2012 | Potency, µM (titrated, usually from 76.6 µM), hits mostly activators | 410,000 compounds, 0.2% hits; active = well fitted activation curve with a large enough effect; inconclusive = small, poorly fitted or top-dose-only effect; cell line not stated here; also: nearly all actives have a fitted effect of over 65% in size
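Stable cell line treated 24 h with compounds at 5 concentrations (CCCP controls), then fixed and immunostained for PINK1 plus nuclear and cell stains; PINK1 immunofluorescence quantified by laser-scanning microplate cytometry.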
MCF10A rereplic – A quantitative high throughput screen for small molecules that induce DNA re-replication in MCF 10a normal breast cells; MCF 10A DNA re-replication, Hoechst nuclear intensity, 48 h; Potency, µM (top dose mostly 46.1 µM), hits mostly activators; 350,000 compounds, 2.9% hits; also: nearly all actives have a fitted effect of over 50% in size
KB-V1 cytotox – qHTS assay for MDR1-selective chemotherapeutics: Primary screen using the drug-selected MDR subline cells KB-V1. KB-V1 MDR cells viability, CellTiter-Glo, 72 h. Potency, µM (doses to about 46.1 µM), hits mostly cytotoxic. 400,000 compounds, 3.4% hits; also: nearly all actives have a fitted effect of over 60% in size
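In this primary screen, KB-V1 cells overexpressing P-gp are incubated with library compounds (lowest to highest concentration) for 72 h at 37 degrees C before a luminescent ATP viability read.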
Of the large screens only hits and unclear results are named; the others gave an inactive call. Unless noted, calls follow the shape of the dose curve; as a rule, active = well fitted curve in the direction sought with a large enough effect; inconclusive = small, poorly fitted or top-dose-only effect, or another doubt; inactive = no such curve, though single readings can be large; an effect the other way counts as inactive or inconclusive.

CCN1CCN(S(=O)(=O)c2ccc(C(C)(C)C)cc2)CC1	SW480 rerep 23.1µM, MCF10A rereplic inconclusive
C1CC1Cc1noc(CN2CCN(C3C4CC5CC(C4)CC3C5)CC2)n1 (centres undefined)	MCF10A rereplic 2.9µM
Cc1cccc(CCn2c(=O)c3ccccc3n(CC(=O)Nc3ccccc3F)c2=O)c1	none (no result: SW480 rerep, MCF10A rereplic)
COc1ccc2[nH]cc(CCNC(=O)/C=C/[C@H]3O[C@@H](n4cnc5c(NC(=O)c6ccccc6)ncnc54)[C@H](O)[C@@H]3O)c2c1	none (no result: SW480 rerep, MCF10A rereplic)
CCOc1ccc2c(c1)C(c1cccs1)=NNC(c1cccnc1)=N2	SW480 rerep inconclusive, KB-V1 cytotox inconclusive

High-throughput results deposited in PubChem by National Center for Advancing Translational Sciences (NCATS).
